Experimental data taken from the supplement of paper PMC10338343.
± gives the standard deviation.

tested on: MILI (PIWIL2) piRISC loaded with L1MC piRNA (26 nt); assay: pre-steady-state target cleavage rate (min^-1); guide: L1MC piRNA 5'p-UAACUAAAUACUAUGCAAGCUGUAGG; MIWI and MILI are mouse PIWI proteins and EfPiwi is from a freshwater sponge; tags in brackets are library labels; higher = faster piRNA-guided slicing of the target; details: auxiliary factor: 500 nM mouse GTSF1
Procedure, shortened: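 Cleave-'n-Seq: a transcribed, DNA-blocked target RNA library (0.1 nM) was mixed with 1 nM active affinity-purified piRISC carrying one synthetic guide, with or without 500 nM GTSF1 partner protein, in HEPES–potassium acetate buffer at 33 °C for 0–8 or 0–960 min. Uncleaved targets were sequenced and normalised to depth and to weakly complementary targets. Three trials were pooled, and k3 was capped at 0.0001 min^-1. The pre-steady-state cleavage rate came from a burst-and-steady-state fit.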

| Sequence | pre-steady-state target cleavage rate |
| --- | --- |
| UCCUGGAUGACCUUGCAUAGUAUUAAGUUA | 0.141 ± 0.022 |
| UCCUGGAUCAGCUUGGUUAGUAUUUAGUUA | 0.209 ± 0.016 |
| UCCUGGAUGUCGAUGGAUAGUAUUUAGUUA | 0.0431 ± 0.0076 |
| UCCUGGAUGUCCUUGCAUUGUAUAUAGUUA | 0.0803 ± 0.022 |
| UCCUGGAUGUCCAUGCAUAGUUUUUAGUUA | 0.0166 ± 0.0043 |
| UCCUGGUACUGCUUGCAUAGUAUUUUGUUA | 0.0539 ± 0.019 |
| UCCUGGAUCAGCUUGCAUAGUGAUUUAGUUA | 0.0194 ± 0.0067 |
| UCCUGGUACAGACUUGCAUAGUAUUUAGUUA | 0.228 ± 0.042 |
| UCCUGGAUGUCCUUGCAUAGAUUUUAGUUA | 0.0121 ± 0.0046 |
| UCCUGGAUGUGCUAGCAUAGAAUUUAGUUA | 0.0105 ± 0.0042 |
| UCCUGCUACAGCUUGCAUUCUAUUUAGUUA | 0.0454 ± 0.0087 |
| UCCUGGUACAGGAAGCAUAGUAUUUAGUAA | 0.167 ± 0.023 |
| UCCUCCUACGGCUUGCAUAGUAUUUAGUUA | 0.298 ± 0.018 |
| UCCUGGUACAGCUUGGAUAGUAUUAAGUUA | 0.174 ± 0.038 |
| UCCUGGAUGUCGAUGCAUAGUAUUUAGGUUA | 0.0911 ± 0.016 |
| UCCUGGAUGUCGAUGCAUAGUAUCUUAGUUA | 0.0692 ± 0.013 |
| UCCUGCUACAGCUUGCAUUGUUUUUAGUUA | 0.0212 ± 0.007 |
| UCCUGGAUGUGCUUGCAAAGUUUUUAGUUA | 0.00595 ± 0.0038 |
| UCCUGGAUGUGCUUCCUUAGUAUUUAGUUA | 0.0394 ± 0.0077 |
| UCCUGGAUGUCGUUGCAUCGUAUUUAGUUA | 0.0281 ± 0.0074 |

| Sequence | pre-steady-state target cleavage rate |
| --- | --- |
| UCCUGGAUGUCGUUGCAUAGUCAUUUAGUUA | 0.00441 ± 0.0039 |
| UCCUGGAUGUCGUUGCAUAGUAUUUAAGUUA | 0.191 ± 0.032 |
| UCCUGGAACAGCUUGCUUAGUUUUUAGUUA | 0.0579 ± 0.012 |
| UCCUGGAUGUCGAUGCAUAGUGUUUAGUUA | 0.0372 ± 0.0094 |
| UCCUGGAUCAGCUUGCAAAGUAUAUAGUUA | 0.104 ± 0.012 |
| UCCUGGAUCAGCUUGCAAAGUAUUUUGUUA | 0.1 ± 0.018 |
| UCCUGGAACAGCUUGCAUUGUUUUUAGUUA | 0.0144 ± 0.0059 |
| UCCUGGAUGUGCUUGGAUAGUAUUUAGUUA | 0.115 ± 0.013 |
| UCCUGGAUGUCGAUGCAUAGUAUCUAGUUA | 0.0915 ± 0.017 |
| UCCUGCUACAGCUUGCAUUGUAAUUAGUUA | 0.201 ± 0.024 |
| UCCUGGAUGUCGUUGCAUAGUAUUAUAGUUA | 0.173 ± 0.03 |
| UCCUCCUACAGCUUCGUUAGUAUUUAGUUA | 0.221 ± 0.013 |
| UCCUGGAUCAGCUUGCAUAGUAUUAACUUA | 0.0348 ± 0.011 |
| UCCUGGAUGUCCUUGCAUAGUAUAUAGUUA | 0.149 ± 0.026 |
| UCCUGCUAGUGCUUGCAUAGUAUUUAGUUA | 0.0937 ± 0.017 |
| UCCUGGAUGUCGUUGCAUAGUAUCUUAGUUA | 0.0991 ± 0.021 |
| UCCUGGAUGUCGAACGAGAGUAUUUAGUUA | < 0.0001 |
| UCCUGGAUGUCCUAGCAUAGUAUUUAGUUA | 0.0817 ± 0.015 |
| UCCUGGUACAGCUUGCAAUGUAUUUAGUUA | 0.0755 ± 0.013 |
| UCCUGGAUGUCGUUGCAUAGUAUUUAGUAUA | 0.127 ± 0.03 |
